These results are taken from ChEMBL document CHEMBL1961873, “Compounds: GSK PKIS; Assays: Nanosyn kinase panel” (2012).

In test [1] the target is Serine/threonine-protein kinase pim-2 (Homo sapiens) (UniProt Q9P1W9). The note with it: at 1 µM.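 Note: each value is a mean of the inhibition measurements against the kinase.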
The target in test [2] is Serine/threonine-protein kinase pim-3 (Homo sapiens) (UniProt Q86V86). As to conditions: at 0.1 µM.
For test [3] the target is unchanged. The note with it: at 1 µM.
The target in test [4] is T1, MAP kinase-activated protein kinase 5 (Homo sapiens) (UniProt Q8IW41).
T1 sequence (whole entry): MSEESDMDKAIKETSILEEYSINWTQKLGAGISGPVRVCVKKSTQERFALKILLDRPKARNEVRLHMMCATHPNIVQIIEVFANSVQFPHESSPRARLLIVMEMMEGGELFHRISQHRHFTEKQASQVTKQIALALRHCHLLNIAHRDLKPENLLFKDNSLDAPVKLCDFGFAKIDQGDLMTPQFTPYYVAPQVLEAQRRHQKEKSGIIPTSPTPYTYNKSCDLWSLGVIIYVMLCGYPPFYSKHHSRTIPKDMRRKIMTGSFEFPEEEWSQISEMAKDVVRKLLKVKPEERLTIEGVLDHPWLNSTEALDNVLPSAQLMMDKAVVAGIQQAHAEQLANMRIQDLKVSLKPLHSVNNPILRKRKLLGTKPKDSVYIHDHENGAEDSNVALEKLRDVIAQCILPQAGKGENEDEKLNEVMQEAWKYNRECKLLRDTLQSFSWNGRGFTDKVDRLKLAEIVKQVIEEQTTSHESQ
As to conditions: at 0.1 µM.

Test [5] deals with T1, MAP kinase-activated protein kinase 5 (Homo sapiens). The note with it: at 1 µM.
In test [6] the target is Serine/threonine-protein kinase SIK1 (Homo sapiens) (UniProt P57059). The note with it: at 0.1 µM.
Test [7] shares this target. As to conditions: at 1 µM.
Test [8] has as its target Serine/threonine-protein kinase SIK2 (Homo sapiens) (UniProt Q9H0K1). The note with it: at 0.1 µM.
For test [9] the target is unchanged. As to conditions: at 1 µM.
Test [10] deals with T2, Serine/threonine-protein kinase TBK1 (Homo sapiens) (UniProt Q9UHD2).
T2 sequence (whole entry): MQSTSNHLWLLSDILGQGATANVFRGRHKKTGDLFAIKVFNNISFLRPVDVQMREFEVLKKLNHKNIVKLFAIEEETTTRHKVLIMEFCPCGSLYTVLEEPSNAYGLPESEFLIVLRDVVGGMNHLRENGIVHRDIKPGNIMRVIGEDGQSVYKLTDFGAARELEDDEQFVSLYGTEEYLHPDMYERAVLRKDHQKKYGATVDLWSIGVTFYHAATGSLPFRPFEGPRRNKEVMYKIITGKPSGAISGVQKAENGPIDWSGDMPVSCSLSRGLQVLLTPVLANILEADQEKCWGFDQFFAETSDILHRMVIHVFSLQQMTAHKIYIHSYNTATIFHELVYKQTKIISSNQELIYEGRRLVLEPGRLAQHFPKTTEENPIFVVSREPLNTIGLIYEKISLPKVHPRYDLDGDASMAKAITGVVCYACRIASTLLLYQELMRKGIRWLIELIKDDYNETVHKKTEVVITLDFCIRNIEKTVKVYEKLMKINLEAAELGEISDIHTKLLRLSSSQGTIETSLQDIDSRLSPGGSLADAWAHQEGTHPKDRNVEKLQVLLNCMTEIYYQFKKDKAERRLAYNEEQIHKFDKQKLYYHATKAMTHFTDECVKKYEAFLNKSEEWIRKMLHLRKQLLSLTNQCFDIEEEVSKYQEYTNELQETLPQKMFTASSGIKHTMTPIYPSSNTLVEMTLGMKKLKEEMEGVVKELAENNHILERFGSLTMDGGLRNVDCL
The note with it: at 0.1 µM.

In test [11] the target is T2, Serine/threonine-protein kinase TBK1 (Homo sapiens). The note with it: at 1 µM.
The target of test [12] is T3, Testis-specific serine/threonine-protein kinase 1 (Homo sapiens) (UniProt Q9BXA7).
T3 sequence (whole entry): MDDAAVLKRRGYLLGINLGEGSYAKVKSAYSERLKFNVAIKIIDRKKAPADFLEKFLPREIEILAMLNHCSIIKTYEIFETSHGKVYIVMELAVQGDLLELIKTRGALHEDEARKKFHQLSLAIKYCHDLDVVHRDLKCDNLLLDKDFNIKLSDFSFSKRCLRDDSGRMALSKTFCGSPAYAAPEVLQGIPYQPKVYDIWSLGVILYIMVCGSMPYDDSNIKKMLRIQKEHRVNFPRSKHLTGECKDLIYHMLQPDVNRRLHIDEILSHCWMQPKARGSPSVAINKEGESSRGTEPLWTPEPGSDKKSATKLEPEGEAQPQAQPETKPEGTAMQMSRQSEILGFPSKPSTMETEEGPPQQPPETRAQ
The note with it: at 0.1 µM.

Test [13] has as its target T3, Testis-specific serine/threonine-protein kinase 1 (Homo sapiens). The note with it: at 1 µM.
Test [14] has as its target T4, Testis-specific serine/threonine-protein kinase 2 (Homo sapiens) (UniProt Q96PF2).
T4 sequence (whole entry): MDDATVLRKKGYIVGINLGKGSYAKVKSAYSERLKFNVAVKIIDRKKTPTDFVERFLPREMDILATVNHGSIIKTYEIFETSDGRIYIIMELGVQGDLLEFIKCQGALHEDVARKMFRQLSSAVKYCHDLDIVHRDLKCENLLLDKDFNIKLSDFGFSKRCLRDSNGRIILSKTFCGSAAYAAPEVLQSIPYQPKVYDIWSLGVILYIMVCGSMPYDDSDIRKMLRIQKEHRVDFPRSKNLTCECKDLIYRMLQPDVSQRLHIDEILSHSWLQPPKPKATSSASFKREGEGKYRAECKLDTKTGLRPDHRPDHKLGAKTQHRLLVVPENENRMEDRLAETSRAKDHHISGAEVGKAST
The note with it: at 0.1 µM.

Test [15] concerns the target T4, Testis-specific serine/threonine-protein kinase 2 (Homo sapiens). The note with it: at 1 µM.
Test [16] addresses Casein kinase I isoform alpha (Homo sapiens) (UniProt P48729). The note with it: at 0.1 µM.
The target is the same in test [17]. The note with it: at 1 µM.
Test [18] addresses Casein kinase I isoform gamma-1 (Homo sapiens) (UniProt Q9HCP0). The note with it: at 0.1 µM.
Test [19] has the same target. The note with it: at 1 µM.
Test [20] concerns the target Casein kinase I isoform gamma-2 (Homo sapiens) (UniProt P78368). As to conditions: at 0.1 µM.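 Note: values are mean inhibition figures reported as part of the GSK PKIS dataset.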

Chain of Casein kinase I isoform alpha (Homo sapiens) (P48729 2-337 limits assumed): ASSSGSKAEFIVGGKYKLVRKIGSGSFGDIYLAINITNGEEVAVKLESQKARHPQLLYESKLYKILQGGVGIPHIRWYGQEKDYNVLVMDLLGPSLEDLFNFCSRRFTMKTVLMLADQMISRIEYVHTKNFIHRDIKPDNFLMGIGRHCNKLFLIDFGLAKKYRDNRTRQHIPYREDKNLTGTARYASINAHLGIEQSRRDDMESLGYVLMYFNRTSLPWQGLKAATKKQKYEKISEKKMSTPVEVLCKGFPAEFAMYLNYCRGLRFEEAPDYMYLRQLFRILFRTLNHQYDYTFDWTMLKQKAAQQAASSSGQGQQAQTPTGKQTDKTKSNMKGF
Chain of Serine/threonine-protein kinase pim-2 (Homo sapiens) (Q9P1W9 whole entry, looked up): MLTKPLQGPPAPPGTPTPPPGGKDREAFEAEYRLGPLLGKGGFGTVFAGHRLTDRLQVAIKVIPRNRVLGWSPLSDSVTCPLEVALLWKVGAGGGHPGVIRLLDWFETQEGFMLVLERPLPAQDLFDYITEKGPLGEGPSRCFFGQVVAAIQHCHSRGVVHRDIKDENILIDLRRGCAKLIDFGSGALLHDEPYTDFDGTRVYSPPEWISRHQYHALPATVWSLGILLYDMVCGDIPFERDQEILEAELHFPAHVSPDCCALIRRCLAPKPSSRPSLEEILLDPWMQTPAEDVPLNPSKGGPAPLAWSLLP
Chain of Serine/threonine-protein kinase SIK2 (Homo sapiens) (Q9H0K1 whole entry, looked up): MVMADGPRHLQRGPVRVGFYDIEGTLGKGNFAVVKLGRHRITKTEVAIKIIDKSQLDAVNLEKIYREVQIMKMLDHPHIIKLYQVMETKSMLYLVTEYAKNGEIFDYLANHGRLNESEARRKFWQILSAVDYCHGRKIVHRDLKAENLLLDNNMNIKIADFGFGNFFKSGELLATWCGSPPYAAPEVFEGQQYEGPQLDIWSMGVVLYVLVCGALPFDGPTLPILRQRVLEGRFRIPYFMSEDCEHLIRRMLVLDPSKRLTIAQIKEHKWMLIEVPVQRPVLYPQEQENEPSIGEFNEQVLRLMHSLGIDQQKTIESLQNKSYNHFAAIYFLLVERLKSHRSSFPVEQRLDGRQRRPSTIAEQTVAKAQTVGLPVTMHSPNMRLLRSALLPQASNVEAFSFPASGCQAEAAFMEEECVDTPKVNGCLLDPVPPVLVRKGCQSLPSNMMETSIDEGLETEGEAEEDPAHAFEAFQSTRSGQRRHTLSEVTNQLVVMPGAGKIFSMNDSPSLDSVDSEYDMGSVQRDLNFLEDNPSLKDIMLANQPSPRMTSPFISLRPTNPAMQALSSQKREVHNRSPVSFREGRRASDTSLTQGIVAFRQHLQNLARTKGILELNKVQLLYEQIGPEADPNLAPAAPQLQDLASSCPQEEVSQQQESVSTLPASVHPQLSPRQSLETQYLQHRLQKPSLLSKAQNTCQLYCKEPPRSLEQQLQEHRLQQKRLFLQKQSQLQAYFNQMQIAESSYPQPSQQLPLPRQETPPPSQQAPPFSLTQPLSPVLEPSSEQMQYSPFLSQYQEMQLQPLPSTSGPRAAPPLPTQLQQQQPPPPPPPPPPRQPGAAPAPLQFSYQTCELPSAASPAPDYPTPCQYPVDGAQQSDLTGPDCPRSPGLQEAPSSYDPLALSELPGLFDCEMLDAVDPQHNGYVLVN
Chain of Serine/threonine-protein kinase SIK1 (Homo sapiens) (P57059 whole entry): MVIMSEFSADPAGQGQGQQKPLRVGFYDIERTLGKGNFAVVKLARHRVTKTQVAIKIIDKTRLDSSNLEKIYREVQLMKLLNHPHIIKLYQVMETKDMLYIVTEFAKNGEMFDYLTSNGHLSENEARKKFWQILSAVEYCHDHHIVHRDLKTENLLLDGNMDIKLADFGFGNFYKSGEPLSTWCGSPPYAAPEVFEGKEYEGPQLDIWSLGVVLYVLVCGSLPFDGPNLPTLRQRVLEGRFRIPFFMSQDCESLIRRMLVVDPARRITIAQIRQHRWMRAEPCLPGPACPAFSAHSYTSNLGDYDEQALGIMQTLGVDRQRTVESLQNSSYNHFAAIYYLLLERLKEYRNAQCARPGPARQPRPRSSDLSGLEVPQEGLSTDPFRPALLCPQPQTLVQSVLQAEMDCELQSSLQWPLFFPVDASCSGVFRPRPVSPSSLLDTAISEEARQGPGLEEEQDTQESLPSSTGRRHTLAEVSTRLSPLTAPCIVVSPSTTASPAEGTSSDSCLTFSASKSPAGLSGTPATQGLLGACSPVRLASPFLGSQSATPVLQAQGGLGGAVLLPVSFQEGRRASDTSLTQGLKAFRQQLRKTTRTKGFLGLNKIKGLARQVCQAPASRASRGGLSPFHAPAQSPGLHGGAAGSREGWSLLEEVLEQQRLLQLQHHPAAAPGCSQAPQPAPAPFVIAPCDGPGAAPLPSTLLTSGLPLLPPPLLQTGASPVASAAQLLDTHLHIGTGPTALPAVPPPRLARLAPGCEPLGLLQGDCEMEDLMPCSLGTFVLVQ
Chain of Casein kinase I isoform gamma-1 (Homo sapiens) (Q9HCP0 whole entry, looked up, canonical isoform): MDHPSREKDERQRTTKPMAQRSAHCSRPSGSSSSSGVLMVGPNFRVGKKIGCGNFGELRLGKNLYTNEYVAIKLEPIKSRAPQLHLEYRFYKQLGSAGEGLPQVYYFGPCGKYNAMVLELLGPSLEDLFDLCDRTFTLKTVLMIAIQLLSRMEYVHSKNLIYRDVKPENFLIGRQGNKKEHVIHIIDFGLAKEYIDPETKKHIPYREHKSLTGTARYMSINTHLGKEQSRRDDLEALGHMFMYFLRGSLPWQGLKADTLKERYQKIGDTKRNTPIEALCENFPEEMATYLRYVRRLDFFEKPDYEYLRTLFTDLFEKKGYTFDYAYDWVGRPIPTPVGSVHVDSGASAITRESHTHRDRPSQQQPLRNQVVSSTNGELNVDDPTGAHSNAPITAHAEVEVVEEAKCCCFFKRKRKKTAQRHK
Chain of Casein kinase I isoform gamma-2 (Homo sapiens) (P78368 whole entry, looked up, canonical isoform): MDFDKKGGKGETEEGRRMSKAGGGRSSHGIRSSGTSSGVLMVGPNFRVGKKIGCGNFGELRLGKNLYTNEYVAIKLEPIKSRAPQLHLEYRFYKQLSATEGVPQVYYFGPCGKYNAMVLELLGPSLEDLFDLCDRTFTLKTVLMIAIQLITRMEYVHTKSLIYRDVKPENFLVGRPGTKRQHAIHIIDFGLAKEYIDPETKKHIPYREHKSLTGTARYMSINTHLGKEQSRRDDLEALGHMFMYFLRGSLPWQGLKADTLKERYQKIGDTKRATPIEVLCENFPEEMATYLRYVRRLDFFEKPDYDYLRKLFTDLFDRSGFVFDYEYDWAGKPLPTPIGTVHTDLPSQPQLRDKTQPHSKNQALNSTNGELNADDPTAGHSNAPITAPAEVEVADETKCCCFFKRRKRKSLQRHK

For orientation: inhibition means the change of the read-out against control, counted positive when it falls. `Nc1nccc(-c2c(-c3ccc(F)cc3)nn3cc(C(F)(F)F)ccc23)n1`: the inhibition in [1] is 0.77%; in [2], 0.74%; in [3], 0.92%; in test [4] it was 0.34%; in test [5], 0.16%; in test [6], -0.43%. In addition, the inhibition was 1.61% in test [7]; -1.04% in test [8]; -1.57% in [9]; -2.75% in test [10]; -0.2% in [11]; 0.37% in [12]. The inhibition in test [13] was 1.13%; in test [14], 0.32%; in [15] it was -0.24%; in [16] it was 0.88%; in test [17] it was 10.8%; in [18], 0.74%. Besides, the results for the inhibition in [19] and in test [20] were 2.65% and 0.3%, respectively.

On to `CN(C)C(=O)O[C@H]1CN[C@H](C#Cc2cc3ncnc(Nc4ccc(OCc5cccc(F)c5)c(Cl)c4)c3s2)C1`, for which the inhibition in [1] is 0.45%; in test [2], -0.1%; in test [3], -1.11%; in test [4] it was 0.7%; in test [5], -0.94%; in [6], 4.32%. The inhibition is 5.89% in test [7]; 11.5% in [8]; 12.2% in [9]; -0.37% in test [10]; 4.42% in test [11]; 1.61% in test [12]. Moreover, the inhibition was 0.19% in test [13]; 0.42% in test [14]; -1.25% in test [15]; -3.89% in test [16]; 2.94% in test [17]; 1.92% in test [18]. Also, the inhibition in test [19] amounted to 2.06%; in test [20], 2.17%.

Take `CCCN1CCCC(c2ccc(Nc3nc(Nc4cc(F)ccc4C(N)=O)c4cc[nH]c4n3)c(OC)c2)C1` (stereo not given): the inhibition turned out to be 7.35% in test [1]; 4.99% in test [2]; 40.8% in test [3]; 5.81% in [4]; 33.2% in [5]; 6.07% in test [6]. Besides, the inhibition in [7] is 10.2%; in test [8], 2.41%; in test [9] it was 11%; in test [10] it was 4.22%; in test [11], 11.5%; in test [12], 81%. In addition, the inhibition in [13] is 92.6%; in [14] it was 62.5%; in [15], 86%; in test [16], 44.3%; in test [17] it was 78.5%; in test [18] it was 36.1%. For the same compound, the results for the inhibition in test [19] and in [20] were 78% and 29.6%, respectively.

Turning to `NS(=O)(=O)c1ccc(Nc2cc(-c3cccc(O)c3)n[nH]2)cc1`, the inhibition in [1] is 1.32%; in test [2], -2.75%; in test [3], -0.87%; in test [4], 1.59%; in [5], 1.7%; in test [6], 6.53%. Besides, the inhibition came out at 13.8% in [7]; 6.19% in test [8]; 16.4% in test [9]; 4.83% in test [10]; 6.87% in test [11]; 3.95% in test [12]. In addition, the inhibition came out at 3.25% in test [13]; 1.95% in test [14]; 1.79% in test [15]; 3.67% in test [16]; 5.95% in [17]; 5.15% in test [18]. The inhibition in test [19] turned out to be 6.27%; in [20] it was 3.99%.

Regarding `Nc1nccc(C#Cc2cncnc2Nc2ccc(OCc3cccc(F)c3)c(Cl)c2)n1`, the inhibition is 1.29% in [1]; -0.87% in [2]; -1.09% in [3]; 0.74% in test [4]; -0.01% in test [5]; 5.03% in [6]. Besides, the inhibition in [7] was determined as 6.42%; in test [8], 5.11%; in test [9], 8.28%; in test [10], 4.36%; in test [11], 9.39%; in test [12] it was 2.97%. The inhibition is 1.86% in test [13]; 1.69% in test [14]; -1.18% in [15]; 4.12% in test [16]; 5.01% in test [17]; 3.44% in test [18]. In addition, the values for the inhibition in test [19] and in test [20] were 4.16% and 2.25%, respectively.
